The values below come from ChEMBL document CHEMBL3988442, “University of Dundee, Small-Polar-MMV Screening Library” (2021).

Each structure is given as a SMILES string. About 13,000 (27%) of roughly 48,000 compounds showed an effect of 50% or more. The list shows a part of the results.

The subject of the assay is Wolbachia pipientis. Nature of the assay: Anti-Wolbachia Cell-Based Screen. The format is functional. Details: scale not given: in the data most compounds retested in dose-response had high values. Conditions: 5 µM.
In the case of `Cc1ccc(F)c(C(=O)N2C[C@@H](C(=O)O)[C@H](c3ccncc3)C2)c1Cl`, the “Percent Effect” value is given as -4.386%. Take `CNC(=O)c1cccc(CC2COCCN(Cc3ccsc3)C2)n1` (stereo not drawn): the “Percent Effect” value came to 152.2%.

With `COc1ncc(-c2ccc(NC(C)=O)cc2)c(OC)n1`, the “Percent Effect” value is 97.6%.

For the compound `CCOCCNC(=O)c1cc(COc2cncc(Cl)c2)on1`, the “Percent Effect” value was determined as -4.955%.

For the compound `COc1ccc(CNC(=O)CCSCc2csc(C)n2)cn1`, the “Percent Effect” value is on record as 99.67%.

As to `Nc1nccc(N2C[C@@H](CN3CCCCC3)[C@@H](CO)C2)n1`, the “Percent Effect” value turned out to be 106.5%. For `CNC(=O)c1nc(CN2CCOC(Cc3ccc(F)cc3)C2)no1` (stereo not drawn) the value was -1.093%. Then `O=C1COC2(CCN(Cc3ccccn3)CC2)CN1CC1CC1`, with 3.205%; and `Cc1cc(NC(=O)CNc2cccc(C(=O)N3CCCC(O)C3)c2)no1` (stereo not drawn), with -4.959%.

With `Nc1nccc(C2CCN(c3cnccn3)C2)n1` (stereo not drawn), the “Percent Effect” value worked out at 100.6%. Then `CNS(=O)(=O)c1ccc(C(=O)N2CCCC2c2ccncc2)o1` (stereo not drawn), with 101.5%; and `Cc1n[nH]c(=O)c2c(NC(=O)CN3CCC(O)CC3)oc(C)c12`, with 10.48%. In the case of `Cc1cc(NC(=O)C(C)Nc2ccn(Cc3ccccn3)n2)on1` (stereo not drawn), the “Percent Effect” value is -74.41%. With `Cc1nc(C(Cc2ccsc2)NC(=O)CCN2CCOCC2)sc1C` (stereo not drawn), the “Percent Effect” value worked out at 158.4%. Regarding `CCn1c(C)nnc1CN(C)C1CCN(Cc2ccccn2)C1` (stereo not drawn), the “Percent Effect” value is 15.92%.

As for `Cc1nccc(C2CCCN(S(=O)(=O)N3CCOCC3)C2)n1` (stereo not drawn), the “Percent Effect” value is on record as 96.21%. As for `CN(CCCc1ccccc1)Cc1nc2c(cnn2C)c(=O)[nH]1`, the “Percent Effect” value is -1.148%.

Consider `Cc1c(C)n(CC(O)CN2CCOCC2)c2c(Cl)cccc12.Cl` (stereo not drawn), for which the “Percent Effect” value is recorded as 0.7413%.

Turning to `Cl.O=C(NCCn1nc(C2CCNC2)c2cccnc21)C1CC1` (stereo not drawn), the “Percent Effect” value was 104.4%. `CCCS(=O)(=O)N1CCC2(CCCN(Cc3cccc(F)c3F)C2=O)C1` (stereo not drawn): the “Percent Effect” value is -35.96%. In the case of `Cc1cnn(C2CCCN(C(=O)CCc3c(C)noc3C)C2)c1` (stereo not drawn), the “Percent Effect” value was 114.5%. In the case of `CC1CCCCN1CCNC(=O)c1ccccc1N1CCOCC1` (stereo not drawn), the “Percent Effect” value was 19.03%. For the compound `Cc1noc(C)c1C(=O)NCCc1cccs1`, the “Percent Effect” value is -0.0309%. For `CCOc1ccc(CC(=O)N2C[C@H](C3CC3)[C@@H](N)C2)cc1`, the “Percent Effect” value was found to be 13.07%. Turning to `CC(CCN1CCn2nc(CNC(=O)N(C)C)cc2C1)c1ccccc1` (stereo not drawn), the “Percent Effect” value was -9.419%.

Take `CC(NCC1CCN(CCO)CC1)c1ccc(F)c(Cl)c1` (stereo not drawn): the “Percent Effect” value came out at 2.095%.

Regarding `O=C(NCc1ccc(CN2CCCC2)cc1)NC1(CO)CCCC1`, the “Percent Effect” value is given as -3.44%. Regarding `CC(C)OCCOCc1cccc(NC(=O)NCc2ccccn2)c1`, the “Percent Effect” value is on record as 14.04%.

On to `CC(CCc1ccccc1F)C(=O)NS(C)(=O)=O` (stereo not drawn), for which the “Percent Effect” value is reported as -12.84%. Then `CC(O)CN1CCC(CNCc2c[nH]nc2C(C)(C)C)CC1` (stereo not drawn), with -0.09307%; and `Cc1csc(N2CCCN(C(=O)c3nccnc3N)CC2)n1`, with 0.5076%. `CCOc1ccc(Cl)cc1CNCCCn1ccnc1`: the “Percent Effect” value was determined as -4.437%. Then `N#Cc1cccc(S(=O)(=O)NC2CCN(Cc3ccccc3)C2=O)c1` (stereo not drawn), with -3.444%. As to `COCCCNc1cc(C(=O)N2CCOCC2)ccc1C`, the “Percent Effect” value is recorded as 15.11%.

For `COC(=O)CN(C(=O)c1ccc(Cl)o1)c1cccc(F)c1`, the “Percent Effect” value worked out at -9.604%. Turning to `CN1CCCN(C(=O)c2cc3c(s2)CCN3C(=O)C2CC2)CC1`, the “Percent Effect” value is reported as 2.998%. For `O=C(C1CCCO1)N1CCC(Cn2cc(C3CCCC3)nn2)CC1` (stereo not drawn), the “Percent Effect” value is listed as -6.289%. Then `CCn1ncc2c1C(COC)CN(Cc1ccc(OC)cc1)C2` (stereo not drawn), with 12.18%. Turning to `Cc1nc(C)n(C2CCCN(C(=O)Cc3n[nH]c4ccccc34)C2)n1` (stereo not drawn), the “Percent Effect” value was -3.08%. Consider `COc1ccc(N2CCC(NC(=O)c3sccc3C)CC2)cc1`, for which the “Percent Effect” value is listed as 79.74%. Turning to `CNC(=O)c1cc2c(nc1NC(C)C)CCNCC2`, the “Percent Effect” value was found to be 9.833%. Turning to `Cc1ccc(C(CNC(=O)c2cc(CC(C)C)nn2C)N(C)C)cc1` (stereo not drawn), the “Percent Effect” value was -5.66%. For `CC1(C)OCC(CNC(=O)c2cnn(-c3cc(Cl)ccc3Cl)c2N)O1` (stereo not drawn) the value was -0.3036%; for `Cc1ccc(CN2C[C@@H]3COC[C@H](NS(C)(=O)=O)[C@@H]3C2)s1.O=C(O)C(F)(F)F`, 111.5%. Regarding `C/C=C(\C)CN1CCCn2nc(CNC(=O)C3CCC3)cc2C1`, the “Percent Effect” value is on record as 8.995%. Take `CCn1c(C)cc(C(=O)NCc2cccc(NS(C)(=O)=O)c2)c1C`: the “Percent Effect” value worked out at -5.652%. For `COCCN(C(=O)c1ccccn1)c1nc2c(s1)CCc1c-2cnn1C`, the “Percent Effect” value came out at 88.66%. In the case of `CC(C)NC(=O)N1CCC2(CC1)NC(=O)[C@H]1CN(C(=O)N(C)C)C[C@H]12`, the “Percent Effect” value came out at -13.82%. For `CO[C@H]1C[C@@H](O)C12CCN(C(=O)CCSCc1ccc(F)cc1)CC2` the value was 11.02%. For `Cc1ccc2c(c1)C1(CCN(C(N)=O)CC1)CN2C(=O)N(C)C`, the “Percent Effect” value was 10.3%. Then `CCN(Cc1nnsc1Cl)C(C)c1ccc(C#N)cc1` (stereo not drawn), with 1.58%; and `O=C(O)C(F)(F)F.O=C(c1ccccc1F)N1C[C@@H]2COC[C@]2(COCc2cccnc2)C1`, with 3.343%; and `CN(C)CCO[C@@H]1CC[C@H]2[C@H]1OCCN2C(=O)c1ccnnc1.O=C(O)C(F)(F)F`, with 98%.
